# In publication PMC11062922 (Nature Chemical Biology, 2023):
# Read-outs that look alike come from different tables or passages of the source.
# What was measured:
# Set-up in all cases: species or system human, MV4-11 + K-562 + COLO205 + SK-N-BE2 + OVCAR-8
# [1] = system: MARK2; details: read-out: apparent Kd, n = 1
# [2] = system: PRKAA2; details: read-out: apparent Kd, n = 1
# [3] = system: RPS6KA3; details: read-out: apparent Kd, n = 1
# [4] = system: ACVR1B; details: read-out: apparent Kd, n = 1
# [5] = system: CDC42BPB; details: read-out: apparent Kd, n = 1
# [6] = system: MAP3K11; details: read-out: apparent Kd; compound concentrations:100 nM and 1000 nM (sheet 'Samples'); n = 1
# [7] = system: PAK6; details: read-out: apparent Kd, n = 1
# [8] = system: PRKCA; details: read-out: apparent Kd, n = 1
# [9] = system: RPS6KB1; details: read-out: apparent Kd, n = 1
# [10] = system: CIT; details: read-out: apparent Kd, n = 1
# [11] = system: IRAK3; details: read-out: apparent Kd, n = 1
# [12] = system: NUAK2; details: read-out: apparent Kd, compound concentrations: 100 nM and 1000 nM (sheet 'Samples'), n = 1
# [13] = system: AURKB; details: read-out: apparent Kd, n = 1
# [14] = system: BUB1; details: read-out: apparent Kd; compound concentrations:100 nM and 1000 nM (sheet 'Samples'); n = 1
# [15] = system: EPHB1; details: read-out: apparent Kd; compound concentrations:100 nM and 1000 nM (sheet 'Samples'); n = 1
# [16] = system: PKN2; details: read-out: apparent Kd, n = 1
# [17] = system: MAPK14; details: read-out: apparent Kd, compound concentrations: 100 nM and 1000 nM (sheet 'Samples'), n = 1
# [18] = system: BTK; details: read-out: apparent Kd; compound concentrations: 100 nM and 1000 nM (sheet 'Samples'), CATDS: 1.9599592223560901E-2; n = 1
# [19] = system: EPHA2; details: read-out: apparent Kd; compound concentrations: 100 nM and 1000 nM (sheet 'Samples'), CATDS: 2.1099204097422001E-2; n = 1
# [20] = compound concentrations:100 nM and 1000 nM (sheet 'Samples')
compound,measurement,setting,value
COc1cc[nH]c1/C=C1\C(=O)Nc2ccc(F)c(C#CC3(O)CCNCC3)c21.Cl [RO0282986-001],potency estimated from few doses,"[1]; compound concentrations: 100 nM and 1000 nM (sheet 'Samples'), CATDS: 1.32977550051059E-2",536 nM
same,potency estimated from few doses,"[2]; compound concentrations: 100 nM and 1000 nM (sheet 'Samples'), CATDS: 1.2623383108322899E-2",618 nM
same,potency estimated from few doses,"[3]; compound concentrations: 100 nM and 1000 nM (sheet 'Samples'), CATDS: 1.1263723561624001E-2",868 nM
COc1ccc(Nc2nccc(-c3ccc(NC(=O)c4cc5cc(F)ccc5[nH]4)cc3)n2)cc1 [GSK1229496A],potency estimated from few doses,"[4]; compound concentrations: 100 nM and 1000 nM (sheet 'Samples'), CATDS: 0.38937877773487001",643 nM
O=C(O)C(F)(F)F.O=c1[nH]ccc2nc(N[C@@H]3CCNC3)nc(Nc3cc(Cl)cc(Cl)c3)c12 [GSK2188764A],potency estimated from few doses,[5]; [20],1870 nM
same,potency estimated from few doses,[6],813 nM
same,potency estimated from few doses,[1]; [20],535 nM
same,potency estimated from few doses,[7]; [20],538 nM
same,potency estimated from few doses,[2]; [20],106 nM
same,potency estimated from few doses,[8]; [20],905 nM
same,potency estimated from few doses,[9]; [20],1520 nM
CN(C)CC(O)COc1ccc(Nc2nccc(-c3cnn4nc(N5CCOCC5)ccc34)n2)cc1 (stereo not shown) [GW767488X],potency estimated from few doses,[10]; [20],998 nM
same,potency estimated from few doses,[11]; [20],64.8 nM
CCN(CC)Cc1ccc(Nc2nccc(-c3cnn4ncccc34)n2)cc1 [GW780056X],potency estimated from few doses,[12]; CATDS: 2.1304819470262599E-2,1070 nM
same,potency estimated from few doses,"[7]; compound concentrations: 100 nM and 1000 nM (sheet 'Samples'), CATDS: 1.8956003976459398E-2",1620 nM
CN(C)CCNC(=O)Nc1ccc(N(C)c2ccnc(Nc3ccc(CS(C)(=O)=O)cc3)n2)cc1.Cl [GW830900A],potency estimated from few doses,[13]; [20],387 nM
Nc1nc(Nc2ccccc2)cc(-c2ccc3c(N)n[nH]c3c2)n1 [GSK2225749A],potency estimated from few doses,[4]; [20],293 nM
same,potency estimated from few doses,[14],1900 nM
Cl.Cl.NC(CNC(=O)c1cc(Br)c(-c2ccnc3[nH]ccc23)s1)c1ccccc1.NC(CNC(=O)c1cc(Br)c(-c2ccnc3[nH]ccc23)s1)c1ccccc1 (stereo not shown) [GSK1322949A],potency estimated from few doses,"[5]; compound concentrations: 100 nM and 1000 nM (sheet 'Samples'), CATDS: 4.7345157694920897E-2",499 nM
same,potency estimated from few doses,[12]; CATDS: 3.0654913086493301E-2,1150 nM
CNc1cc(-c2ccc3c(N)n[nH]c3c2)nc(N)n1 [GSK2224810A],potency estimated from few doses,[4]; [20],361 nM
same,potency estimated from few doses,[15],1180 nM
c1ccc(-c2n[nH]cc2Nc2ccnc3ccccc23)nc1 [GW694077X],potency estimated from few doses,"[11]; compound concentrations: 100 nM and 1000 nM (sheet 'Samples'), CATDS: 9.0170551839232005E-2",57.6 nM
same,potency estimated from few doses,"[16]; compound concentrations: 100 nM and 1000 nM (sheet 'Samples'), CATDS: 2.23851306081322E-2",2310 nM
CN(c1ccc(NC(=O)NCCN2CCOCC2)cc1)c1ccnc(Nc2ccc(CS(C)(=O)=O)cc2)n1.Cl [GW830365A],potency estimated from few doses,"[13]; compound concentrations: 100 nM and 1000 nM (sheet 'Samples'), CATDS: 8.1167400456920294E-2",384 nM
CCn1c(-c2nonc2N)nc2cncc(C(=O)N3CC[C@H](N)C3)c21.Cl [SB-772077-B],potency estimated from few doses,[14],1790 nM
same,potency estimated from few doses,[5]; [20],932 nM
same,potency estimated from few doses,[10]; [20],1450 nM
same,potency estimated from few doses,[16]; [20],73.8 nM
same,potency estimated from few doses,[8]; [20],826 nM
same,potency estimated from few doses,[9]; [20],93.8 nM
Cl.Cl.NC[C@H](CC1CCCCC1)NC(=O)c1ccc(-c2ccnc3[nH]ccc23)s1.NC[C@H](CC1CCCCC1)NC(=O)c1ccc(-c2ccnc3[nH]ccc23)s1 [GSK1581428A],potency estimated from few doses,[5]; [20],10.5 nM
same,potency estimated from few doses,[16]; [20],452 nM
same,potency estimated from few doses,[8]; [20],2080 nM
same,potency estimated from few doses,[9]; [20],179 nM
CCC(CC)(CC)n1cnc2c(N)ncnc21 [SKF-97620],potency estimated from few doses,[17]; CATDS: 3.1976912509304997E-2,857 nM
Cl.Cn1c(=O)c(Cc2ccccc2F)cc2cnc(NC3CCOCC3)nc21 [RO3305377-001],potency estimated from few doses,[18],1180 nM
same,potency estimated from few doses,[19],976 nM
same,potency estimated from few doses,[17]; CATDS: 8.5761159080735103E-2,105 nM
same,potency estimated from few doses,"[7]; compound concentrations: 100 nM and 1000 nM (sheet 'Samples'), CATDS: 1.7508305071041501E-2",1640 nM
Nc1nccc(-c2ccc3c(N)n[nH]c3c2)n1 [GSK1034945A],potency estimated from few doses,[1]; [20],1440 nM
CCn1c(-c2nonc2N)nc2cncc(Br)c21 [SB-738004],potency estimated from few doses,[5]; [20],1970 nM
same,potency estimated from few doses,[16]; [20],122 nM
same,potency estimated from few doses,[8]; [20],1290 nM
same,potency estimated from few doses,[9]; [20],360 nM
COc1cc2ncn(-c3cc(OCc4ccccc4S(C)(=O)=O)c(C#N)s3)c2cc1OC [GSK319347A],potency estimated from few doses,"[13]; compound concentrations: 100 nM and 1000 nM (sheet 'Samples'), CATDS: 0.10534744790645301",893 nM
Cc1occc1-c1nc(N)c(OC[C@@H](N)Cc2c[nH]c3ccccc23)cc1-c1cc2c(C)n[nH]c2cn1 [GSK1660450B],potency estimated from few doses,[5]; [20],106 nM
same,potency estimated from few doses,[10]; [20],135 nM
same,potency estimated from few doses,[1]; [20],639 nM
same,potency estimated from few doses,[16]; [20],2110 nM
same,potency estimated from few doses,[8]; [20],40 nM
same,potency estimated from few doses,[3]; [20],861 nM
same,potency estimated from few doses,[9]; [20],112 nM
NS(=O)(=O)c1ccc(NC=C2C(=O)Nc3ccc4ncsc4c32)cc1 [GW589933X],potency estimated from few doses,"[13]; compound concentrations: 100 nM and 1000 nM (sheet 'Samples'), CATDS: 1.80896314222295E-2",1370 nM
same,potency estimated from few doses,[12]; CATDS: 1.7918277394981801E-2,1420 nM
Cl.Cn1cc(C2=C(c3c4n(c5ccccc35)CCNC4)C(=O)NC2=O)c2ccccc21 [RO0318365-001],potency estimated from few doses,"[8]; compound concentrations: 100 nM and 1000 nM (sheet 'Samples'), CATDS: 4.6045234882761202E-2",2150 nM
Nc1nc(-c2ccc3c(N)n[nH]c3c2)cc(N2CCCC(NC(=O)c3ccccc3)C2)n1 (stereo not shown) [GSK2286775B],potency estimated from few doses,[13]; [20],414 nM
COc1cc[nH]c1/C=C1\C(=O)Nc2ccc(F)c(C#C[C@@H](O)[C@@H](N)[C@@H](C)O)c21 [RO0283120-000],potency estimated from few doses,[1]; [20],803 nM
CN[C@H](C#Cc1c(F)ccc2c1/C(=C/c1[nH]ccc1OC)C(=O)N2)CO.Cl [RO0283049-001],potency estimated from few doses,"[2]; compound concentrations: 100 nM and 1000 nM (sheet 'Samples'), CATDS: 2.2132106558792702E-2",1240 nM
CNCC1CCn2c(c(C3=C(c4cn(C)c5ccccc45)C(=O)NC3=O)c3ccccc32)C1 (stereo not shown) [RO0318676-000],potency estimated from few doses,"[8]; compound concentrations: 100 nM and 1000 nM (sheet 'Samples'), CATDS: 0.32206529387914401",11.4 nM
same,potency estimated from few doses,"[3]; compound concentrations: 100 nM and 1000 nM (sheet 'Samples'), CATDS: 2.8652335073443402E-2",1620 nM
same,potency estimated from few doses,"[9]; compound concentrations: 100 nM and 1000 nM (sheet 'Samples'), CATDS: 3.9813258984907299E-2",600 nM
O=C(Nc1n[nH]c2nc(-c3ccccc3O)ccc12)C1CC1 [SB-711880],potency estimated from few doses,[6],1520 nM
same,potency estimated from few doses,[1]; [20],2380 nM
COc1cc[nH]c1/C=C1\C(=O)Nc2ccc([N+](=O)[O-])c(N3CC[C@@H](O)C3)c21 [RO0504985-000],potency estimated from few doses,[12]; CATDS: 3.1931655972065397E-2,1490 nM
Cl.Cl.NCC(NC(=O)c1cc(-c2ccnc3[nH]ccc23)cs1)c1ccccc1.NCC(NC(=O)c1cc(-c2ccnc3[nH]ccc23)cs1)c1ccccc1 (stereo not shown) [GSK1229959A],potency estimated from few doses,"[5]; compound concentrations: 100 nM and 1000 nM (sheet 'Samples'), CATDS: 9.85023329891931E-2",8.96 nM
same,potency estimated from few doses,"[10]; compound concentrations: 100 nM and 1000 nM (sheet 'Samples'), CATDS: 3.2542810657946203E-2",113 nM
same,potency estimated from few doses,"[16]; compound concentrations: 100 nM and 1000 nM (sheet 'Samples'), CATDS: 3.5150417589149101E-2",88.5 nM
same,potency estimated from few doses,"[9]; compound concentrations: 100 nM and 1000 nM (sheet 'Samples'), CATDS: 2.0581414615248698E-2",679 nM
COc1ccc(-n2cnc3c(N)ncnc32)cc1 [SKF-97236],potency estimated from few doses,[17]; CATDS: 0.140639496900372,1390 nM
